This note sets out measurements from PubChem BioAssay AID588674 (Broad Institute, 2011).

Hit rate of the full screen: of about 360,000 compounds, about 1,800 (0.5%) were called active. This excerpt belongs to a sample that is enriched for actives. Values without a mark were called inactive.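 Rule for the calls: active = mean inhibition of at least 75% with every replicate also reaching 75%; inconclusive = mean inhibition at least 75% but some replicate below; inactive = mean inhibition below 75%.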

The test is described as follows: reduction of Shn3 3'UTR firefly luciferase signal, primary screen, Schnurri-3 inhibitor project, cell-based, Clone20 osteoblasts, set 2 (AID 588674).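 Note: 0% = median of neutral control wells and 100% = pilot-screen positive control compound.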 The following applies: Clone20 osteoblast Shn3 3'UTR firefly luciferase, 24 h; at 12.5 µM; active compounds read high.
Turning to `Cn1c(=O)c2c(SCC(=O)NCC3CCCO3)nc(CC(C)(C)C)nc2n(C)c1=O` (centres undefined), the inhibition is -3.55%. Regarding `COc1cc(C(O)c2nc(-c3cccc(C(=O)O)c3)cs2)ccc1F` (centres undefined), the inhibition was -16.5%. `O=C(COC(=O)c1ccccc1SCC(=O)N1CCCC1)Nc1ccccc1OC(F)F`: the inhibition is -12.8%. Turning to `COc1cc(CNc2ncnc3c2ncn3[C@H]2CN(Cc3cccs3)C[C@@H](CO)O2)cc(OC)c1OC`, the inhibition was -5.77%. In the case of `CC(C)(C)Nc1nc(-c2ccccn2)nc2ccccc12`, the inhibition was 89.7% (active).

`COc1ccc(C(c2nnnn2C2CCCC2)N2CCN(C/C=C/c3ccccc3)CC2)cc1` (centres undefined): the inhibition was 16.4%. The figure for `CCOC(=O)C1=CC[C@@H](c2ccncc2)N(S(=O)(=O)c2ccc(C)cc2)C1` is 4.63%. For `Cc1ccc(Cc2c(-c3ccco3)nc3ccc(Cl)cn23)cc1`, the inhibition was 2.12%. On to `Cc1cc(=O)oc2c3c(cc(OCC(=O)NCC(O)c4ccccc4)c12)OC(C)(C)CC3` (centres undefined), for which the inhibition was 0.998%.

On to `Cc1ccc(NC(=O)c2sccc2C)cc1[N+](=O)[O-]`, for which the inhibition is -83.1%. In the case of `O=C(CN1C(=O)NC2(CCOc3ccccc32)C1=O)NCc1ccc(F)cc1` (centres undefined), the inhibition was -2.61%. For the compound `c1ccc(-c2nccc(-c3ccc(-n4cnc5ccccc54)cc3)n2)nc1`, the inhibition is 11.2%. On to `Cc1ccc(-c2cn3cc(C)ccc3n2)cc1`, for which the inhibition was 89% (active). Consider `CCOC(=O)/C(=N\Nc1ccccc1[N+](=O)[O-])c1csc(Nc2ccccc2)n1`, for which the inhibition is -7.96%. Consider `COc1ccc(CN2CCOC2=O)cc1OC`, for which the inhibition was 15.9%. Take `O=C(CCS(=O)(=O)c1ccccc1)Nc1nc2c(s1)CCCC2`: the inhibition is 84.1% (active). For the compound `Cc1ccc(NC(=O)CN(C)CC(=O)Nc2cccc(F)c2)cc1[N+](=O)[O-]`, the inhibition was 90.8% (active).

In the case of `COc1ccc(/C=C/C(=O)c2c(O)cc(OC)cc2OC)cc1`, the inhibition was -43.5%. With `COc1ccc(CC(N)c2csc(NC(=O)Nc3ccc(C(C)C)cc3)n2)cc1` (centres undefined), the inhibition was 96.6% (active). With `COc1ccc(NC(=O)CN2C(=O)NC(C)(c3ccccc3)C2=O)cn1` (centres undefined), the inhibition was -47.7%. Turning to `Cc1ccc(C)c(S(=O)(=O)N2CCN(c3ncnc4sccc34)CC2)c1`, the inhibition was 86.3% (active). For `O=C1C(Cl)=C(Oc2ccccc2)C(=O)c2ccccc21`, the inhibition is 96.1% (active).

Turning to `Cc1ccc(C)c(N2CCN(C(=O)CCCCCn3c(=S)[nH]c4ccc(N5CCOCC5)cc4c3=O)CC2)c1`, the inhibition is 87.2% (active). In the case of `COc1ccc(CCNC(=O)CN(C)S(=O)(=O)c2ccc3nc(C)sc3c2)cc1OC`, the inhibition is -10.6%. Turning to `Cn1nccc1C(=O)NC1CCCc2c1cnn2-c1ccccc1F` (centres undefined), the inhibition is 90.2% (active). `CN(C)C(=O)c1ccc2c(c1)C1C3CCC(C3)C1C(c1ccccc1)N2` (centres undefined): the inhibition is -19.2%. Take `Cc1cccc(NC(=O)c2nc(S(=O)(=O)Cc3ccccc3)ncc2Cl)c1`: the inhibition is 96.9% (active).

For the compound `Nc1nonc1-n1nnc(C(=O)N/N=C\c2ccncc2)c1CN1CCCCC1`, the inhibition was 10.4%. As to `COc1c(C=O)c(CCN(C)C(=O)c2ccc(F)cc2)cc2c1OCO2`, the inhibition was -0.0815%. For the compound `CCN(CC)CCN(C(=O)c1ccc2c(c1)CCCC2)c1nc2c(OC)cccc2s1`, the inhibition was 18.3%. For the compound `COc1ccc(C(O)c2nc(-c3ccc4c(c3)OCO4)cs2)cc1` (centres undefined), the inhibition was -17.7%. As for `O=C(NCCc1ccccc1)c1cccc(NC(=O)c2ccccc2)c1`, the inhibition is -14.5%. In the case of `Cn1c(=O)c2c(nc(NCCNC(=O)c3ccco3)n2Cc2ccccc2F)n(C)c1=O`, the inhibition is 12.8%. For the compound `Cn1c2ccc(F)cc2c2nnc(NN)nc21`, the inhibition is -1.82%. Regarding `C[C@H](NC(=O)CC[C@H]1O[C@@H](n2ccc(=O)[nH]c2=O)[C@H](O)[C@@H]1O)c1cccc2ccccc12`, the inhibition is -13%. Regarding `Oc1ccc2ccccc2c1N=Nc1nccs1`, the inhibition is 93.2% (active). As to `COc1cc(/C=N/Nc2ccc(C)cc2)cc(Br)c1O`, the inhibition was 5.6%. As for `Cc1cc(-n2nc(C)cc2C)n2ncc(-c3ccccc3)c2n1`, the inhibition is -43%. Under `Cc1ccsc1CNn1cnnc1SCc1ccccc1F` stands 5.38%; under `Cc1ccccc1C(=O)NC(=S)Nc1ccc(N2CCN(C(=O)c3ccccc3)CC2)cc1`, 88.5% (active). As to `CCn1nc(C)c(CNC(=O)C2CCC(=O)N(Cc3cccc(F)c3)C2)c1C` (centres undefined), the inhibition was -6.25%. As for `CCOC(=O)/C(=C\c1ccc([N+](=O)[O-])cc1)C(=O)c1cc(C(C)=O)c(Nc2ccccc2)s1`, the inhibition is 97.8% (active).

In the case of `CNc1nc(SC)nc(N(C#N)CC(=O)OC)n1`, the inhibition was -9.64%. Take `CCc1ccc(NC2Nc3cc(C)nn3S2)cc1` (centres undefined): the inhibition is -59%. For `COc1ccc(C(=O)OCc2cc(=O)n3ccsc3n2)cc1F`, the inhibition is -7.31%. In the case of `C/C(=N/NC(=O)c1ccn(C)n1)c1ccncc1`, the inhibition is -3.15%. In the case of `C=CCC(CC=C)(C(N)=O)c1ccccc1`, the inhibition was 1.2%. On to `COc1ccc(-c2csc3ncnc(N4CCN(S(=O)(=O)c5ccccc5C#N)CC4)c23)cc1`, for which the inhibition is -3.1%.

For `C=CCSc1nc(N)cc(=O)[nH]1`, the inhibition was 15.2%.

In the case of `CC1CCC(N2CC(=O)N(Cc3ccc4c(c3)OCO4)C(c3ccc(F)cc3)C2=O)CC1` (centres undefined), the inhibition is 7.77%.

On to `C=C1C(=O)[C@]23C[C@H]1CCC2[C@@]1(C)C(C[C@@H]3O)[C@](C)(C(=O)O)CC[C@@H]1O` (some centres undefined), for which the inhibition is 29.4%. On to `Cc1ccc(C)c(S(=O)(=O)N2CCN(CC(=O)Nc3ccc([N+](=O)[O-])cc3)CC2)c1`, for which the inhibition is 5.73%. The figure for `CCOC(=O)c1cnc2nc(SCc3ccccc3Cl)[nH]n2c1=O` is -11.4%; for `CC1(C(=O)NS(=O)(=O)c2cccc(OC(F)F)c2)CCN1C(=O)C1CC1` (centres undefined) it is -7.16%. As for `COc1ccc(S(=O)(=O)N2CCCCCC2)cc1NC(=O)Cc1ccc(OC)c(OC)c1`, the inhibition is 6.94%. Turning to `COc1cc2c(cc1OC)C(=O)NCC(C)(C)O2`, the inhibition was 9.62%.

Turning to `CC1=NNC(=O)C1CCC(=O)N/N=C\c1cccc(Cl)c1` (centres undefined), the inhibition was -5.12%. Consider `CNC(=O)c1nnn(-c2ccccc2)c1C(=O)NC`, for which the inhibition is -6.31%.

For `C[n+]1cc(-c2ccccc2)oc1-c1ccccc1`, the inhibition is -76.7%. Under `Cc1cccc(N2CCN(C(c3ccccc3)c3nnnn3CC3CCCO3)CC2)c1C` (centres undefined) stands 20.4%; under `CC(OC(=O)c1cccnc1Cl)C(=O)NC1CCCCC1` (centres undefined), -10.8%; under `O=C(COc1ccc(-n2cnnn2)cc1)Nc1ccccc1Cl`, 1.66%. With `O=C(CN1C(=O)NC2(CCOc3ccccc32)C1=O)Nc1cccc([N+](=O)[O-])c1` (centres undefined), the inhibition was 89.4% (active). As for `Cc1nc2ccccc2cc1OCc1ccc(F)cc1`, the inhibition was 85.8% (active). Regarding `O=C(N/N=C\c1ccc(Br)cc1)c1ccc(Cn2cccn2)o1`, the inhibition was -11.5%. Under `COCc1c(C(=O)N/N=C\c2cccnc2)nnn1-c1nonc1N` stands 9.7%; under `Cc1ccc(CS(=O)(=O)c2ncc(Cl)c(C(=O)Nc3nnc(C)s3)n2)cc1`, 98.8% (active).

As for `CCNc1nc(NCC)nc(N(C)n2cnnc2)n1`, the inhibition was 4.63%. Under `Cc1cc(=O)[nH]c(N/N=C/c2c(C)nn(-c3ccccc3Cl)c2Cl)n1` stands 14.6%; under `COC(=O)c1sc(C(F)(F)F)c(-c2ccccc2)c1S(=O)(=O)N(C)C`, 10.9%; under `COC(=O)Cc1ccc(OC(=O)C2CCN(S(=O)(=O)c3ccc(OC)c(OC)c3)CC2)cc1`, -15.3%. As for `COC(=O)C1C(=O)c2c([nH]c(C(=O)OCCSC)c2C)CC1C` (centres undefined), the inhibition is -58.5%.

`O=C(NCc1ccco1)C1(c2ccc(Cl)cc2)CCCC1`: the inhibition is -21.5%. Consider `COc1ccc(NC(=O)CCCOc2ccc(C(C)=O)cc2)cc1S(=O)(=O)N1CCCCC1`, for which the inhibition was 42.4%. The figure for `CCOc1c(Nc2cccc(Cl)c2)c(=O)c1=O` is -16.6%. On to `Cc1cccc(N2CCN(C(=O)CCS(=O)(=O)c3ccc4c(c3)NC(=O)C(C)S4)CC2)c1C` (centres undefined), for which the inhibition was 78.8%.

With `O=C(CNCc1ccc(Cl)cc1)Nc1cccc(C(=O)O)c1`, the inhibition is -8.08%. As for `C[C@H]1CN([C@@H](C)CO)C(=O)CCCn2cc(nn2)CO[C@@H]1CN(C)S(=O)(=O)c1cccs1`, the inhibition is -17.2%. Consider `O=C(O)CSc1nccn1-c1cccc(Cl)c1`, for which the inhibition was -5.11%. For the compound `Cn1cccc1Cc1nnc(SCC(=O)NCCc2ccccc2)n1-c1ccc(F)cc1`, the inhibition is 87.9% (active). For `O=C(NCC1CCCCC1)c1cc(S(=O)(=O)N2CCCCC2)ccc1N1CCOCC1`, the inhibition was -9.53%. `CN(Cc1ccc(C(F)(F)F)cc1)C(=O)[C@H]1O[C@@H](n2cnc3c(N)ncnc32)[C@H](O)[C@@H]1O`: the inhibition is 6.4%. Consider `O=c1cc(CN2CCCCCCC2)c2c(ccc3ccccc32)o1`, for which the inhibition is 21.3%. `N#C/C(C(=S)Nc1ccccc1)=C1/NN=C(N2CCOCC2)N1c1ccccc1`: the inhibition is 2.09%. With `COc1cc(NC(=S)N2CCCC(C)C2)cc(OC)c1OC` (centres undefined), the inhibition was -25.8%. In the case of `O=C(/C=C/Sc1ncn[nH]1)c1ccc(Cl)cc1`, the inhibition is 97.7% (active). On to `Cc1ccc(S(=O)(=O)N(C)C)cc1NC(=O)C1Cc2ccccc2CN1C(=O)c1ccco1` (centres undefined), for which the inhibition was -2.14%.

For `CCOc1ccc(-n2c(SCC(=O)Nc3cc(C(=O)O)ccc3Cl)nc3ccccc3c2=O)cc1`, the inhibition was -1.51%. `Cc1ccc(S(=O)(=O)/N=C(/NC(=S)Nc2c(C)n(C)n(-c3ccccc3)c2=O)c2ccccc2)cc1`: the inhibition was -6.62%.

On to `COc1ccccc1C(=O)Nc1ccnn1C1CCN(C(=O)C(C)(C)C)CC1`, for which the inhibition was -5.61%. Take `C=CCOc1nc2c(c(=O)n(C)c(=O)n2C)n1Cc1ccc(Cl)cc1Cl`: the inhibition is 86.3% (active). With `O=C(CCS(=O)(=O)c1ccc2c(c1)NC(=O)CS2)NCc1ccccc1Cl`, the inhibition was -18.1%. The figure for `C/C(=N\NC(=O)c1ccccc1F)c1ccccn1` is 94.8% (active); for `COC(=O)CC(CC(=O)OC)n1cccc1` it is -11.6%.

By inhibition is commonly meant the drop in the measured response relative to a control, in per cent.
